Assay outcomes as filed in PubChem.
The entries come from a sample that favours hits as a whole.
RVFV N-RNA FP – inhibitors of RVFV nucleoprotein–RNA binding, primary screen, biochemical, fluorescence polarization | RVFV N-RNA binding; active compounds read low | % bound, % (no concentration beside the values) | P21700 | 20,000 tested, 0.1% active | AID 651828, 2012; in the data active = % bound below about 75%
Target sequence (P21700 whole entry, looked up): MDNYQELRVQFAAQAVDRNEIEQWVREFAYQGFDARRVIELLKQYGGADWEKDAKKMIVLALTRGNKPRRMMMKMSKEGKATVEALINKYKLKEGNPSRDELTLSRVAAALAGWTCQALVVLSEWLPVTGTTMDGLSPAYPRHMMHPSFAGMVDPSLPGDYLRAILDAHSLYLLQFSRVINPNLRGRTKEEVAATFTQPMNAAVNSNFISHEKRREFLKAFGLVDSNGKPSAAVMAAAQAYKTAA
An asterisk follows results filed as active; ! = repeats disagree.

SMILES	RVFV N-RNA FP
O=C(O)c1ccc(-c2ccccc2)cc1	96
COc1ccc(C(=S)N2CCN(C(N)=S)CC2)cc1	97
CCc1c(C)c2ccc(O)c(CN(C)C)c2oc1=O	92
COC(=O)c1c(C)n(CCC2=CCCCC2)c2ccc(O)cc12	94
Cc1cccc(NC(=O)c2cccc(C)c2)c1	87
C=CCN(CC=C)CCOc1ccc(Cl)cc1	101
N#CC(C#N)=Cc1ccc(-c2cccs2)s1	86
COc1cccc(S(=O)(=O)NCc2ccc(C(=O)N3CCCC3)cc2)c1	99
CCOC(=O)c1c(C)[nH]c(/C=C2\C(=O)Nc3ccccc32)c1C	12*
CC1(C)CC2CC(C)(CN2Cc2cccnc2)C1 (stereo unspecified)	99
N#Cc1c[nH]c2ccc(N3C(=O)c4ccccc4C3=O)cc12	95
CC(C)=NNC(=S)NC1CC2CCC1C2 (stereo unspecified)	100
CCCCSc1nnc(CNC(=O)c2ccccc2)n1-c1ccccc1	96
Cc1ccc(NC(=O)CN2C(=O)S/C(=C/c3ccc4c(c3)n(C)c(=O)n4C)C2=O)cc1C	93
O=S(=O)(Nc1ncccn1)c1ccc(NC(=S)NN2CCOCC2)cc1	91
NNC(=O)CC(=O)Nc1nc2ccccc2s1	88
O=C1CCc2cc(S(=O)(=O)N3CCCC3)cc3c2N1CCC3	88
CC1CCN(CC(=O)NCc2ccccc2)CC1	95
O=C(O)c1ccc(/C=c2/sc3nc4ccccc4n3c2=O)cc1	100
